Compounds without any hit were thinned out: in the full panel of roughly 83,000, 20% have a hit.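 Note: values are percent growth. 100 is the growth of untreated cells, values between 100 and 0 indicate rising inhibition; between -100 and 0 indicates cell death.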 Calls of active or inactive are those of the source. Rule for the calls: active = growth percent below 10; inactive = the rest.

The test system of the test is MDA-MB-468 breast. Put plainly: NCI-60 one-dose screen, 48 h (100 = growth as untreated, 0 = no growth, -100 = all killed). The conditions noted are these: 10 µM unless noted.
As for `Cc1ccc(C(NC(=O)c2ccccc2)c2ccc3cccnc3c2O)cc1` (stereo not given), the growth was -26.6% (active).

In the case of `O=C(Nc1cccc(-c2cccc(F)c2)c1)C1CCN(Cc2cccc3cccnc23)CC1`, the growth was 22.6% (inactive).

On to `CC(C)c1ccccc1NC(=O)N1CCC(C(C)C)CC1`, for which the growth is 99.8% (inactive).

As to `Oc1ccc2ccccc2c1CN1CCOCC1`, the growth was 123% (inactive).

On to `O=C1/C(=C\c2cccn2Cc2ccc(F)cc2)c2ccccc2N1c1c(Cl)cccc1Cl`, for which the growth was 9.21% (active).

`CS(=O)(=O)c1ccc(N/N=C/c2c(-c3ccc(S(C)(=O)=O)cc3)[nH]c3ccc(F)cc23)cc1`: the growth is 64.3% (inactive).

Regarding `CCS(=O)(=O)Nc1cccc(Nc2c3cccc(C)c3nc3c(C)cccc23)c1OC`, the growth is 37.7% (inactive).

For `COc1ccccc1-n1cc(C#N)c(N)c1C(=O)c1ccc(Cl)cc1`, the growth was 51.6% (inactive).

Take `O=C(Nc1ccc(Nc2ncnc3sc4c(c23)CCOC4)cc1)Nc1ccc(Cl)c(C(F)(F)F)c1`: the growth was 83.5% (inactive).

As to `COc1cc(C(=O)C[n+]2ccc3ccccc3c2)cc(OC)c1OC`, the growth is 98.3% (inactive).

(Values after PubChem BioAssay (NCI).)
